Test results from PubChem BioAssay AID1259311 (ICCB-Longwood Screening Facility, Harvard Medical School, 2017).
Where “and” joins values, the source holds several entries; their conditions need not be identical. Equal entries are not always repeated. The whole screen tested about 330,000 compounds, of which about 1,100 (0.33%) were called active. The list comes from a sample in which actives are over-represented; it also holds similar structures and randomly drawn compounds. Unmarked numbers belong to inactive results. Rule as the data show it: active = inhibition above about 85%; inactive = the rest.

Assay: growth inhibition of S. aureus RN4220, primary screen, OD600 (AID 1259311);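 also: plate controls were untreated cells for no effect and reference antibiotic for full effect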
Conditions: OD600, 16 h, hits give high values

Row | Compound | inhibition
1 | O=c1c2ccccc2nc(/C=C/c2ccc(F)cc2)n1-c1ccccc1O | 97.2% (active)
2 | COc1ccc(C2=NN(c3nc4ccccc4s3)C(=O)C2)cc1 | 97.7% (active)
3 | Cc1c(CCOC(=O)CC23CC4CC(CC(C)(C4)C2)C3)sc[n+]1Cc1ccc([N+](=O)[O-])cc1 | 100% (active) and 99.7% (active)
4 | Cc1ccc(OCC(=O)NNC(=S)NCc2ccccc2)cc1 | 3.38%
5 | CC(C)(C)NC(=O)C=NO | 6.33%
6 | C#CCOCCOCCOCCNc1nc(N2CCN(C(=O)C(CCCCN)n3cc(CCC(=O)O)nn3)CC2)nc(N2CCN(C(=O)C(C(C)O)n3cc(CCCCN)nn3)CC2)n1 (centres undefined) | -0.306%
7 | CCN1CC2C3C(=O)N(C)C(=O)C3[C@](Cc3ccccc3)(C1=O)N2C(=O)c1ccccc1 (some centres undefined) | 1.95%
8 | COC(=O)C1(C)NC(c2ccc(C)cc2)C2C(=O)N(c3ccc(F)cc3)C(=O)C21 (centres undefined) | -0.392%
9 | CCOC(=O)NN=C(C)/C=C/c1ccco1 | -0.0294%
10 | O=C(Nc1ccccc1C(=O)Nc1ccncc1)c1ccc([N+](=O)[O-])cc1 | 3.63%
11 | COc1ccc(C=NN=Cc2ccc(OC)c(OC)c2)cc1OC | -1.08%
12 | Cc1ccc(NS(=O)(=O)c2cc([N+](=O)[O-])ccc2NN=Cc2sc(N3CCOCC3)nc2-c2ccccc2)c(C)c1 | -5%
13 | Cc1c(O)ccc(C(Cc2ccc3ccccc3n2)=NN)c1O | 4.37%
14 | CCC(C)N1CCC2(CC1)N=c1c(c3c4c5c(C)c(O)c3c(O)c1=NC(=O)C(C)=CC=CC(C)C(O)C(C)C(O)C(C)C(OC(C)=O)C(C)C(OC)C=CO[C@@](C)(O5)C4=O)N2 (some centres undefined) | 99.7% (active)
15 | COc1ccc(S(=O)(=O)N2CCN(c3ncnc4c(-c5ccccc5)nsc34)CC2)cc1 | 4.04%
16 | Cc1cc(N=Nc2ccc3ccccc3c2)ccc1O | 99.9% (active)
17 | CC(=NNC(=O)CNC(=O)C1COc2ccccc2O1)c1ccc([N+](=O)[O-])cc1 (centres undefined) | 2.91%

Row | Compound | inhibition
18 | Cc1ccc(OCC(=O)NCCCNC(=O)c2ccco2)cc1C | -1.59%
19 | CC(C)CC(NC(=O)c1[nH]cnc1C(=O)NC(C)C(=O)OC(C)(C)C)C(=O)OC(C)(C)C (centres undefined) | 4.67%
20 | CCCOc1ccc(C=NNC(=O)CSCc2ccc([N+](=O)[O-])cc2)cc1OCC | 3.47%
21 | COc1ccc(-c2nnc(NC(=O)CS(=O)(=O)c3ccc(Cl)cc3)o2)c(OC)c1 | 3.79%
22 | O=C(Cc1ccccc1)NNC1CC(=O)N(c2ccc(Br)cc2)C1=O (centres undefined) | 4.24%
23 | COc1cccc(C(=O)NCC(=O)NN=Cc2c(C)[nH]c3ccccc23)c1 | 4.11%
24 | CC(=O)c1cccc(NC(=O)C2COc3ccccc3O2)c1 (centres undefined) | 4.71%
25 | CC(=O)Nc1cccc(C(C)=NNc2ccc(S(=O)(=O)Nc3ccccc3C(=O)O)cc2[N+](=O)[O-])c1 | -10.1%
26 | COc1ccc(C=Nn2nnnc2N)c(OC)c1 | 2.12%
27 | CCOC(=O)C=c1sc(=C(C#N)C(=O)OCC)n(-c2ccccc2)c1=O | -0.54%
28 | CCCCCN1CC(O)=C(c2ccccc2)C1=N | 7.74%
29 | CC(=NNc1cc(C)nc(NCc2ccccc2)n1)c1ccc([N+](=O)[O-])cc1 | -7.45%
30 | CCc1ccc2c(c1)C1(NN=C(c3ccccc3)S1)C(=O)N2 (centres undefined) | 92.6% (active)
31 | C=CCn1c(CNc2ccccc2)nnc1SCC(=O)NN=Cc1ccccc1O | 1.54%
32 | Cc1ccc(C=NNC(=O)CSc2nc3ccccc3c(=O)n2-c2ccccc2)s1 | -0.0121%
33 | CC1COc2ccccc2N1C(=O)c1ccc(F)cc1 (centres undefined) | 1.99%
34 | O=C(Nc1ccc2ccccc2c1)Nc1ccc2snnc2c1 | 106% (active)
